Results reported in PubChem BioAssay (NCI).
This is part of a sample that, as a whole, favours compounds with a hit. Of some 83,000 tested, about 20% had one in any assay.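 Step 1: grow cells in 96-well plates. Step 2: add test compound at a single concentration. Step 3: incubate 48 h. Step 4: record percent growth.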 Unmarked numbers belong to inactive results. Activity calls are given as the source filed them. The calls were made as follows: active = growth percent below 10; inactive = the rest.

Tests used:
Experiment in all cases: NCI-60 one-dose screen, 48 h (100 = growth as untreated, 0 = no growth, -100 = all killed)
Conditions in all cases: 10 µM unless noted
NCI-H23 lung = test system: NCI-H23 lung
NCI-H226 lung = test system: NCI-H226 lung
NCI-H322M lung = test system: NCI-H322M lung
HOP-62 NSCLC = test system: HOP-62 NSCLC
NCI-H460 lung = test system: NCI-H460 lung
HOP-92 NSCLC = test system: HOP-92 NSCLC
NCI-H522 lung = test system: NCI-H522 lung
A549/ATCC NSCLC = test system: A549/ATCC NSCLC
786-0 renal = test system: 786-0 renal
COLO 205 colon = test system: COLO 205 colon

Compound	growth (NCI-H23 lung)	growth (NCI-H226 lung)	growth (NCI-H322M lung)	growth (HOP-62 NSCLC)	growth (NCI-H460 lung)	growth (HOP-92 NSCLC)	growth (NCI-H522 lung)	growth (A549/ATCC NSCLC)	growth (786-0 renal)	growth (COLO 205 colon)
Cc1cccc(Oc2ccc(Nc3ncnc4ccc(NC(=O)CN(C)C)cc34)cc2Cl)c1	78.4%	93.1%	17.4%	59.3%	0.249% (active)	23.5%	30%	40.4%	47.9%	-15.8% (active)
CC(=O)[C@@H]1CC[C@]2(C(=O)n3ccnc3)CC[C@]3(C)[C@H](CC[C@@H]4[C@@]5(C)Cc6c([nH]c7ccccc67)C(C)(C)[C@@H]5CC[C@]43C)[C@@H]12	87.8%	76.3%	95.3%	95.7%	80.9%	93.9%	82.9%	68.2%	94.4%	101%
CCCCCCCCCCCC(=O)C(CCCCCCCCCC)C(=O)Nc1ccccc1 (stereo not given)	95.8%	97.1%	90.6%	96.8%	111%	102%	89.4%	91.2%	107%	108%
CNC(=O)c1c(NC(=O)c2ccc(C(C)C)cc2)sc2c(CN(C)C)c(O)ccc12	101%	95.2%	94.2%	98.9%	38.7%	64.7%	77.8%	115%	83.9%	97.6%
Cc1cccc(Oc2ccc(Nc3ncnc4ccc(NC(=O)CNCCO)cc34)cc2Cl)c1	85.1%	96.7%	18.9%	78.2%	39.2%	30.4%	31.6%	52.8%	55.7%	56.2%
C=CCn1c(SCC(=O)Nc2ccc(C(=O)/C=C/c3cc(OC)c(OC)c(OC)c3)cc2)nnc1-c1cc(-c2ccc(S(C)(=O)=O)cc2)nc2ccccc12	85.6%	85.3%	93.5%	111%	97.2%	112%	86.5%	99.4%	93.6%	111%
O=S(=O)(NCCNc1nccc(-c2c(-c3ccc(F)c(O)c3)nc3sccn23)n1)c1ccccc1	72.2%	99.8%	96.1%	98.9%	75.3%	63.9%	59.3%	81.8%	113%	33.9%
O=C(NNc1nc(Cl)nc(N2CCN(C(c3ccccc3)c3ccccc3)CC2)n1)c1ccccc1	-9.53% (active)	48%	32%	47.6%	86.3%	52.2%	-68.3% (active)	98.7%	70.5%	24.1%
CCc1nc(C)cn1C(=O)OCc1nc2nc(Cl)nc(N3CCOCC3)c2[nH]1	28.9%	-75% (active)	64.2%	47.9%	13.9%	-50.2% (active)	-75.5% (active)	15.1%	-77.4% (active)	-84.5% (active)
O=C1C(=O)c2c(nc3ncccn23)-c2ccccc21	-49.4% (active)	-83.2% (active)	-96.7% (active)	-90.4% (active)	-49.3% (active)	-84.1% (active)	-60.7% (active)	-35.6% (active)	-94.9% (active)	-70.7% (active)
CN(C)Cc1c(-c2ccccc2)[nH]c2ccccc12	88.7%	106%	114%	80.3%	99.5%	96.4%	82.5%	80.3%	90%	107%
COc1cccc(CCC(=O)c2cc3c(N)c(C(=O)Nc4ccccc4)sc3nc2C)c1	67.9%	71.5%	52.7%	45.1%	11.7%	74.2%	37.5%	39.6%	50.2%	37.1%
CN1CCN(C(=O)OCc2nc3c(N4CCOCC4)nc(-c4ccccc4)nc3n2C)CC1	-77.1% (active)	-66.7% (active)	58.2%	4.63% (active)	-46.9% (active)	-63.5% (active)	-35.3% (active)	6.44% (active)	-83.3% (active)	-53% (active)
Cc1c2c(cc[n+]1Cc1ccccc1)c1ccc(OCC3CCCCC3)cc1n2CC1CCCCC1	-76.7% (active)	-89.1% (active)	-83.2% (active)	-95% (active)	-93.4% (active)	-85.6% (active)	-84.5% (active)	-93.1% (active)	-91.3% (active)	-95.2% (active)
O=S(=O)(NCCCNc1nccc(-c2c(-c3cccc(O)c3)nc3occn23)n1)c1ccc(F)cc1	88.6%	110%	103%	117%	80.9%	116%	77.7%	88.8%	92.1%	35.5%
C(=C\c1n(Cc2ccc3ccccc3c2)c(-c2ccccc2)c(-c2ccccc2)[n+]1Cc1ccc2ccccc2c1)/c1ccccc1	-80.2% (active)	-74.9% (active)	-5.86% (active)	-84.5% (active)	-84.1% (active)	-81.8% (active)	-62.3% (active)	-62.4% (active)	-78.2% (active)	-70.5% (active)
C[C@@H]1CN(Cc2ccc(/C=C/c3n[nH]c4ccc5nc(-c6cn[nH]c6C(F)(F)F)c6c(c5c34)CCCC6)cc2)C[C@H](C)O1	31.9%	45.3%	45.1%	36.7%	-4.09% (active)	41.4%	21%	25.3%	26.6%	1.61% (active)
NC(=O)c1ccc[n+](CC(=O)N2CCN(c3cc4c(cc3F)c(=O)c(C(=O)O)cn4C3CC3)CC2)c1	92.4%	97.3%	104%	111%	101%	133%	-73.1% (active)	104%	74.6%	63.1%
CCCCCOc1ccc(/C=N/Nc2cc(C)nc3ccc(Br)cc23)cc1	75.1%	91.5%	65.1%	58.1%	-57.9% (active)	69.7%	1.99% (active)	2.38% (active)	-90.9% (active)	-50.4% (active)
COc1ccc(C(O)c2cc3c(N)c(C(=O)Nc4cccc(Br)c4C)sc3nc2C)cc1 (stereo not given)	32.1%	56.9%	46.1%	36.5%	-2.32% (active)	61.5%	-32.7% (active)	20.5%	37.6%	-7.14% (active)
O=C(CSc1nc2sc3c(c2c(=O)n1Cc1ccccc1)CCCC3)N1CCN(c2ccccc2)CC1	90.9%	94.6%	89.4%	88.3%	103%	103%	81.1%	73%	103%	112%
CN1CCN(c2cc(F)c(NC3=C(Cl)C(=O)c4ncccc4C3=O)c(F)c2)CC1	-61.2% (active)	85.3%	102%	83.3%	9.91% (active)	-79.9% (active)	-59.7% (active)	74.6%	-72% (active)	34%
O=C1Nc2cc(-c3ccncc3)ccc2/C1=C/c1ccc[nH]1	58.5%	78.5%	84%	105%	98.9%	104%	75.2%	101%	102%	112%
COc1ccc(/C=C(/c2ccccc2)[N+](=O)[O-])cc1	-47.9% (active)	-6.73% (active)	4.07% (active)	-36.2% (active)	-23.3% (active)	-55.6% (active)	-83.6% (active)	5.17% (active)	-93.4% (active)	-71.9% (active)
COc1ccc(NC(=O)c2sc3nc(C)c(C(O)c4ccc(OC)cc4)cc3c2N)cc1 (stereo not given)	36.2%	63.5%	51.3%	31.8%	9.03% (active)	57.6%	5.14% (active)	23%	53.3%	-6.28% (active)
Cc1[nH]n(-c2cccc(Cl)c2)c(=O)c1/C=C1\C=Nc2ccc(Br)cc21	31.7%	69.1%	54.9%	-16.4% (active)	-72.9% (active)	-16.9% (active)	29.2%	-8.71% (active)	-4.37% (active)	7.07% (active)
COc1cc2nc(-c3ccc(C(F)(F)F)cc3)cc(OCCN3CCC(O)CC3)c2cc1OC	88.9%	56.3%	68.8%	67.8%	44.5%	71.2%	79.6%	79.2%	78.7%	35.7%
